Drawing on PubChem BioAssay, this text covers inhibition for 33 compounds.

Structures are written as SMILES. A number with no mark means an inactive call. Calls of active or inactive are those of the source. Cut-off read from the data, not from the text of the source, unless noted: active = inhibition above about 36%; inactive = the rest.

Tested on in the first test: not listed separately
In words: compounds suppressing VP16-driven luciferase signal – cell-based, luminescence, high throughput, counter-screen for LRH-1 inverse agonist project (AID 651615; in the data active = inhibition above about 33%). As to conditions: Gal4-VP16 luciferase reporter cells, at 3.6 µM, active compounds read high.
`CC(=O)O[C@H]1C[C@@H]2OC3C=C(C)CCC3(C)[C@@]1(C)[C@@]21CO1` (stereo partly drawn): the inhibition is 96.8% (active). On to `CC(=O)OC1CC(OC2C(O)CC(OC3C(O)CC(OC4CCC5(C)C(CCC6C5CCC5(C)C(C7=CC(=O)OC7)CCC65O)C4)OC3C)OC2C)OC(C)C1OC1OC(CO)C(O)C(O)C1O` (stereo not drawn), for which the inhibition was 92.5% (active). As to `COC1=C(C)C(=O)C2=C(C1=O)C(CO)N1C(C#N)C3CC4C(C1C2N1CCOC41)N3C` (stereo not drawn), the inhibition was 95.3% (active). Still for that read-out and setting: in the case of `C[C@@H]1O[C@@H](O[C@@H]2C=C3CC[C@@H]4C(CC[C@]5(C)[C@@H](c6ccc(=O)oc6)CC[C@]45O)[C@@]3(C)CC2)[C@H](O)[C@H](O)[C@H]1O` (stereo partly drawn) it was 95.6% (active). Same read-out and setting: in the case of `COC1C(O)C(C)OC(OC2CCC3(C)C(CCC4C3C(O)CC3(C)C(C5=CC(=O)OC5)CCC43O)C2)C1O` (stereo not drawn) it was 91.1% (active).

In the next test the test system is transactivating tegument protein VP16 (Human herpesvirus 1). In words: compounds suppressing VP16-driven luciferase signal – cell-based, luminescence, single concentration, counter-screen for SRC2 inhibitor project (AID 652007). As to conditions: cell-based VP16 transactivation luciferase reporter, at 8.9 µM, active compounds read high.
On to `Nc1cccc(SC2CC(=O)N(c3ccc(Cl)cc3C(=O)c3ccccc3)C2=O)c1` (stereo not drawn), for which the inhibition was 3.94%. For `C=C1C(=O)O[C@H]2C[C@@H](C)[C@@H]3C=CC(=O)[C@@]3(C)C[C@H]12`, the inhibition is 69.4% (active). Regarding `CN1C(=O)C[N+]([O-])=C(c2ccccc2)c2cc(Cl)ccc21`, the inhibition is 13.7%. Regarding `CC(=O)O[C@H]1C[C@@H]2OC3C=C(C)CCC3(C)[C@@]1(C)[C@@]21CO1` (stereo partly drawn), the inhibition was 79.3% (active). On the same count and under the same terms, in the case of `c1cncc(-c2ccc3n2Cc2cnnn2-c2ccccc2-3)c1` it was 11%. Regarding `FC(F)(F)c1ccccc1N1CC1c1ccncc1` (stereo not drawn), the inhibition was -14.4%. `Oc1ccc(-[n+]2c(-c3ccccc3)cc(-c3ccccc3)cc2-c2ccccc2)cc1`: the inhibition is 35.3%. On to `CCOP(=O)(OCC)C1(O)C(=O)Nc2ccc(Br)cc21` (stereo not drawn), for which the inhibition was -7%. Still for that read-out and setting: for `O=C(c1ccc(Cl)cc1)C1CCCN(Cc2cccc3ncccc23)C1` (stereo not drawn) the value was 14.6%; for `COC(=O)C1=C(c2ccc(-c3ccccc3)c(F)c2)C[C@@H]2CC[C@H]1N2C(=O)NCc1ccc(F)cc1`, -5.9%; for `CCn1ccnc1CN1CCCC(C(=O)c2cccc(C(F)(F)F)c2)C1` (stereo not drawn), -3.5%. On the same count and under the same terms, for `COC(=O)C1=C(C(=O)OC)C2c3ccccc3C1c1ccccc12` the value was 12.3%; for `Cc1nc2cc(-c3ccc(Cl)cc3)nn2c(C)c1CCC(=O)N1CCC2(CC1)OCCO2`, 16.4%; for `COc1cc(CC(C)N)c(OC)cc1I` (stereo not drawn), -16.9%.

With `O=[N+]([O-])c1ccc(N2CCCC(C(F)(F)F)C2)c2ccncc12` (stereo not drawn), the inhibition was 10.6%. Same read-out and setting: in the case of `CCOC(=O)C1(CCc2ccccc2)CCN(Cc2cccc3cnccc23)CC1` it was 10.4%; in that of `Cc1ccccc1CN1Cc2cnnn2-c2ccccc2C1C#N` (stereo not drawn), 39.8% (active).

With `C[C@@H]1C[C@@H]([C@H](O)CC2CC(=O)NC(=O)C2)C(=O)[C@@H](C)C1`, the inhibition was 48% (active).

On to `CC(=O)OC1CC(OC2C(O)CC(OC3C(O)CC(OC4CCC5(C)C(CCC6C5CCC5(C)C(C7=CC(=O)OC7)CCC65O)C4)OC3C)OC2C)OC(C)C1OC1OC(CO)C(O)C(O)C1O` (stereo not drawn), for which the inhibition was 67.4% (active). With `COC1=C(C)C(=O)C2=C(C1=O)C(CO)N1C(C#N)C3CC4C(C1C2N1CCOC41)N3C` (stereo not drawn), the inhibition is 41.7% (active). Turning to `C[C@@H]1O[C@@H](O[C@@H]2C=C3CC[C@@H]4C(CC[C@]5(C)[C@@H](c6ccc(=O)oc6)CC[C@]45O)[C@@]3(C)CC2)[C@H](O)[C@H](O)[C@H]1O` (stereo partly drawn), the inhibition is 67.9% (active). For the compound `COC1C(O)C(C)OC(OC2CCC3(C)C(CCC4C3C(O)CC3(C)C(C5=CC(=O)OC5)CCC43O)C2)C1O` (stereo not drawn), the inhibition was 57.6% (active). With `O=Cc1cn(Cc2ccc(F)cc2Cl)c2ccccc12`, the inhibition was 14.2%. Take `COc1ccc(S(=O)(=O)N2Cc3cnnn3-c3ccccc3C2C#N)cc1` (stereo not drawn): the inhibition was 1.55%. Same read-out and setting: in the case of `CCOP(=O)(OCC)c1cccc(OP(=O)(c2cccc([N+](=O)[O-])c2)c2cccc([N+](=O)[O-])c2)c1` it was -4.6%; in that of `O=C1NC(=O)N(Cc2ccco2)C(=O)/C1=C/C=C/c1ccco1`, 8.52%. For `NC(=O)c1c(Br)n(C2OC(CO)C(O)C2O)c2ncnc(N)c12` (stereo not drawn), the inhibition is 15.6%. On the same count and under the same terms, in the case of `CN(Cc1cccc(-c2cccnc2)c1)C(=O)Oc1ccc([N+](=O)[O-])cc1` it was 2.36%.

`CCN1CCN(S(=O)(=O)c2ccc(Cl)c(C(=O)Nc3ccc(C(=O)N(CC)CC)cc3)c2)CC1`: the inhibition is -10.1%. Same read-out and setting: for `Cc1ccc(N2C(=O)NC(=O)C(CCc3ccccn3)(Cc3ccc(F)cc3)C2=O)cc1` (stereo not drawn) the value was -10.7%; for `COc1ccc2c3c1O[C@H]1C(=O)CC[C@H]4[C@@H](C2)N(C)CC[C@]314`, -4.81%; for `CC(=O)OC(C)(C)/C=C/C(=O)C(C)(O)C1[C@H](O)C[C@@]2(C)C3CC=C4C(CC[C@@H](O)C4(C)C)[C@]3(CO)C(=O)C[C@]12C` (stereo partly drawn), 31.1%. On the same count and under the same terms, in the case of `Cc1nc2cc(-c3cccc(F)c3)nn2c(C)c1CCC(=O)N1CCC2(CC1)OCCO2` it was -18.5%.
